Out of some 63,000 compounds screened, about 1,100 (1.7%) were called active. The full list was thinned out, with actives kept by preference. Potency and affinity values are given separately. Values without a mark were called inactive. Cut-off read from the data, not from the text of the source: active = cytotoxicity above about 50%; inactive = the rest.
Assay: HPDE-C7 pancreatic duct cell viability loss – fluorescence, HTS (AID 430);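 note: cells exposed to compound for 48 hours before viability readout; 0% = vehicle and 100% = reference cytotoxic drug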
Settings: HPDE-C7 pancreatic duct cells viability, at 10 µM, stronger effect = higher value
Work on `CC(C)Cn1c(CN(C)Cc2ccccc2)nc2c1c(=O)n(C)c(=O)n2C` yielded a cytotoxicity of -6.6%.
Molecule `N=c1c(S(=O)(=O)c2ccccc2)cc2c(=O)n3ccccc3nc2n1Cc1ccco1` has a cytotoxicity of -0.3%.
In the case of `COc1ccc(C2=Nn3c(nnc3-c3ccccc3)SC2)cc1OC`, the cytotoxicity was 3.6%.
`O/N=C(\Cc1cscn1)c1ccc(O)cc1O` gave a cytotoxicity of -6.8%.
Molecule `CCCCOC(=O)Cn1c(=O)c2c(nc(Br)n2Cc2ccccc2)n(C)c1=O` has a cytotoxicity of -12.6%.
Molecule `COCCOC(=O)c1[nH]c2c(c1C)C(=O)CC(c1cc(OC)ccc1OC)C2` (stereo unspecified) has a cytotoxicity of 16.4%.
`CC(=O)NC(C)C12CC3CC(CC(C(=O)O)(C3)C1)C2` (stereo unspecified) gave a cytotoxicity of -6.6%.
With `Cc1cccn2c(=O)c3cc(C(=O)N4c5ccccc5CC4C)n(C)c3nc12` (stereo unspecified) the cytotoxicity was 87.3% (active).
In the case of `COc1ccc(-c2noc(CSc3nc4ccccc4c(=O)n3-c3ccccc3)n2)cc1OC`, the cytotoxicity was -10.3%.
`CC(C)C(=O)Nc1ccc(NC(=O)c2ccco2)cn1` gave a cytotoxicity of -9.5%.
`Cc1cc(Cl)c(S(=O)(=O)NCc2ccncc2)cc1OCC(N)=O` gave a cytotoxicity of 5.1%.
`O=C(Nc1ccc(CN2CCCCC2)cc1)c1ccc(Br)o1` gave a cytotoxicity of -14.9%.
Work on `Cn1cccc1Cc1nnc(SCC(=O)Nc2ccc(F)cc2)n1-c1ccc(F)cc1` yielded a cytotoxicity of -3.8%.
Work on `COc1ccc(OC)c(C(O)c2coc3ccc(O)c(CN4CCOCC4)c23)c1` (stereo unspecified) yielded a cytotoxicity of 1.7%.
`Cc1ccc(NC(=O)N2CCC(C(=O)NCCC3=CCCCC3)CC2)cc1` gave a cytotoxicity of -6.2%.
Work on `c1coc(-c2nc3ccccc3nc2-c2ccco2)c1` yielded a cytotoxicity of -5.7%.
In the case of `CCN1CCN(c2c(Cl)cccc2NC(=O)c2ccc(Br)o2)CC1`, the cytotoxicity was 1.5%.
Molecule `CCC1Sc2ccccc2N(CC(=O)NCCC(C)C)C1=O` (stereo unspecified) has a cytotoxicity of -14.5%.
`Cn1c(CSc2ccccc2)c(C#N)c2ccccc21` showed a cytotoxicity of -6.2%.
For `CC(C)Cn1c(CN(Cc2ccccc2)Cc2ccccc2)nc2c1c(=O)n(C)c(=O)n2C`, the cytotoxicity was 51.7% (active).
For `CCOC(=O)C1CCN(C(=O)Nc2ccccc2Cl)CC1`, the cytotoxicity was 4%.
In the case of `Cc1cc(=O)[nH]c(N2CCN(C(c3ccccc3)c3ccccc3)CC2)n1`, the cytotoxicity was -6%.
In the case of `CC(C)c1nc2oc3c(NCC4CCCO4)ncnc3c2c2c1COC(C)(C)C2` (stereo unspecified), the cytotoxicity was -14.6%.
Work on `O=C(NC1CCN(C(=O)Nc2ccccc2)CC1)C1CCCCC1` yielded a cytotoxicity of -8.9%.
Molecule `COc1ccc(C2CC(c3ccccc3)Nc3nc(NC(=O)c4ccco4)nn32)cc1` (stereo unspecified) has a cytotoxicity of -5.5%.
Work on `Cc1ccc(NS(=O)(=O)c2ccc(OCC(=O)NCc3ccco3)cc2)cc1` yielded a cytotoxicity of 6.8%.

From PubChem BioAssay AID430 (Sanford-Burnham Center for Chemical Genomics, 2006)
